Measured values published in PubChem BioAssay.
Values joined by “and” are separate entries in the source; they are usually repeats but may differ in a detail not shown here. Equal values may be shown once. Active and inactive are the calls of the source.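 The calls were made as follows, unless noted: active = compounds whose cell count with miR-34 switched on is under 0.7 times the count with it off; inactive = the rest.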

Legend:
[1] = viability loss with induced miR-34 in A549 – imaging, A549 dox-inducible miR-34, nuclei and caspase counts, primary screen (AID 1347080); conditions: A549 miR-34 inducible, Hoechst nuclei count, 48 h
[2] = MELAS cybrid and Rieske KO viability enhancers – cell-based, MELAS cybrids, Rieske KO mouse fibroblasts, CellTiter-Glo, primary screen (AID 1508586;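 active = mean z-score across replicates of 1.96 or higher in either the MELAS or the Rieske mutant cell line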;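 also: z relative to plate mean and SD of compound and empty wells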); conditions: low glucose
[3] = tested on: Hepatitis C virus NS3 helicase; experiment: blockers of NS3h binding to ssDNA – biochemical, fluorescence polarization, LOPAC1280 library, primary screen (AID 687035; in the data active = inhibition above about 37%); conditions: Purified HCV NS3 helicase, Cy5-dT15 ssDNA binding fluorescence polarization; stronger effect = higher value; concentration not given here
[4] = compounds altering Cy5-DNA-NS3h complex signal – biochemical, LOPAC1280, artefact control for HCV NS3 helicase inhibitor project (AID 687037; call rule not given here); conditions: Cy5-DNA-NS3h complex fluorescence interference counterscreen
[5] = blockers of cellular phospholipid synthesis – cell-based, LOPAC library, screen 4, primary screen (AID 1347384; call rule not given here); conditions: animal cells, phospholipid biosynthesis inhibition screen; at 10 µM
[6] = galactose survival enhancers in mitochondrial complex I cybrids – cell-based, galactose medium, ATP luminescence, primary screen (AID 1645843;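 active = z-score of at least 1.8 in each of two replicates, scored against plate mean and spread of sample wells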;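 also: positive z means more ATP and so rescue of galactose-driven cybrid death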); conditions: complex I mutant cybrid cells, 72 h, stronger effect = higher value
[7] = compounds altering viability of human ES cells (AID 493140; call rule not given here;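 also: cells exposed to compounds for four days before counting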); conditions: human embryonic stem cell survival screen; stronger effect = higher value
[8] = P. berghei load reduction in hepatocytes – cell-based, HepG2, luciferase luminescence, HepG2 viability, primary screen (AID 624349; in the data active = parasite load remaining mostly below about 12%, no sharp cut-off; inactive = mostly above about 10%;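 also: 100% = mean of DMSO negative control wells on the same plate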); conditions: P. berghei liver stage in HepG2, luciferase luminescence, concentration not given here; parasite load remaining: stronger effect = lower value; viability: measured here: HepG2 viability without parasites
[9] = target: NAD(+) hydrolase SARM1 (Homo sapiens) (UniProt Q6SZW1); experiment: blocking NAD cleavage by SARM1 SAM-TIR – cell lysate, NAD-Glo luminescence (AID 1508614;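 active = compound whose remaining NAD level is above about 45 nM, limit read from the data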;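 also: higher remaining NAD means stronger inhibition of SARM1 NADase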); conditions: SAM-TIR HEK293T lysate NADase, at 1 µM, stronger effect = higher value
[10] = target: Mitogen-activated protein kinase 7 (Homo sapiens) (UniProt Q13164); experiment: Gal4-ERK5 driven luciferase induction – cell-based, HTS, primary screen (AID 1508626;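 active = luciferase signal above three times the same-plate solvent-only control wells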;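 also: luciferase driven by Gal4-ERK5 fusion binding five Gal4 sites before minimal TATA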); conditions: HeLa Gal4-ERK5 transactivation, 18 h, at 5 µM, stronger effect = higher value
[11] = measured here: relative caspase fold change +Dox/-Dox
[12] = measured here: total cells with miR-34 induction, stronger effect = lower value
[13] = measured here: total cells without miR-34 induction
[14] = MELAS cybrid survival, CellTiter-Glo 48 h, stronger effect = higher value
[15] = Rieske KO mouse fibroblast survival, CellTiter-Glo 72 h
[16] = stronger effect = lower value, cell number ratio, induced over uninduced

Sequence of NAD(+) hydrolase SARM1 (Homo sapiens) (Q6SZW1 whole entry, looked up, the tested form may be a part): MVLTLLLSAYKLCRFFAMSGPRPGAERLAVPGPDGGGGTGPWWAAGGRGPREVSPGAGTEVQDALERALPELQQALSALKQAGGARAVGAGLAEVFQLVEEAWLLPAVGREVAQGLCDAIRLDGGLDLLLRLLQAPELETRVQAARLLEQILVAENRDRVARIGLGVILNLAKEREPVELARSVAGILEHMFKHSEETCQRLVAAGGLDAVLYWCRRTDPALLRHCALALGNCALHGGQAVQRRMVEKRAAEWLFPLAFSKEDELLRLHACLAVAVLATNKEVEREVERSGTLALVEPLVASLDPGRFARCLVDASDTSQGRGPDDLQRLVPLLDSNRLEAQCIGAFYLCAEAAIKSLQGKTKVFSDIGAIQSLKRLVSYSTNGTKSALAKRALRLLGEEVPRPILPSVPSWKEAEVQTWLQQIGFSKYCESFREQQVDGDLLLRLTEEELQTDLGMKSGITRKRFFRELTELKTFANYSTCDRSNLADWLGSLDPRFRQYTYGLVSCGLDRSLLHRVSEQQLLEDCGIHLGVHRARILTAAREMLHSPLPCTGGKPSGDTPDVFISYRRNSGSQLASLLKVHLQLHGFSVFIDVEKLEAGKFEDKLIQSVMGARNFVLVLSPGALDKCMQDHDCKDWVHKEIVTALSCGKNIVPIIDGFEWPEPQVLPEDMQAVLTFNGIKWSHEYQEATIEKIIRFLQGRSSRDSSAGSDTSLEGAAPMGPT
Sequence of Mitogen-activated protein kinase 7 (Homo sapiens) (Q13164 whole entry, looked up, the tested form may be a part): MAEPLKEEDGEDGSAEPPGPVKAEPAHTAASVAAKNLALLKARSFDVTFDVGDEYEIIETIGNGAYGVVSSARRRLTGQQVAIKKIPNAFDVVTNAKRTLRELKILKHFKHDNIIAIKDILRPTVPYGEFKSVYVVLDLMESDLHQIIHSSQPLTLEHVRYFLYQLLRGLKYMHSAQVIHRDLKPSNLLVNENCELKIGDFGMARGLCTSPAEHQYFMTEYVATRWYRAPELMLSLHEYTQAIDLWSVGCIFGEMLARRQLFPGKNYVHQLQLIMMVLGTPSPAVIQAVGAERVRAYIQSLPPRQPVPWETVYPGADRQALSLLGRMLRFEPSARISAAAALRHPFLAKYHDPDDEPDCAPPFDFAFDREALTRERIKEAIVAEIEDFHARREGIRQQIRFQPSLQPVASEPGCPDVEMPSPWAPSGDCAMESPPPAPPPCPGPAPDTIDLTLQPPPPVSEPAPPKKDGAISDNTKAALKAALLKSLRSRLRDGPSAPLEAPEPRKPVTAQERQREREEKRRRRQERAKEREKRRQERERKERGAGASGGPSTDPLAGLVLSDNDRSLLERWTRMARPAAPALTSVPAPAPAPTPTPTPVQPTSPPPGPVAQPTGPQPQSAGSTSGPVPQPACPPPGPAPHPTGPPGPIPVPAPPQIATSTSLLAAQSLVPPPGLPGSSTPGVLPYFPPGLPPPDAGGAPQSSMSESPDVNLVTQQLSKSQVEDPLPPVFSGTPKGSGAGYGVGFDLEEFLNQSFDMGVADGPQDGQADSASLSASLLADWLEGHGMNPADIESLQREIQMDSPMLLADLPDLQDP

Question: What does the source list for `CC(=O)Nc1ccc(Cc2ccc(NC(C)=O)cc2)cc1`?
Answer: fold change ([1]; stronger effect = lower value): 0.888 (inactive); fold change [1, 11]: 0.668; cell count [1, 12]: 8350; cell count [1, 13]: 9400; z-score [2, 14]: -0.423 (inactive); z-score [2, 15]: 0.257

Question: For `c1cc2c(cc1C1OC[C@H]3C(c4ccc5c(c4)OCO5)OC[C@H]13)OCO2` (some centres undefined), which fold change [1, 16] is on record?
Answer: The fold change was 0.925 (inactive).

Question: And the fold change [1, 11]?
Answer: Its fold change is 0.861.

Question: What about the cell count [1, 12] of the same compound?
Answer: The cell count was 8900.

Question: What about the cell count [1, 13] of the same compound?
Answer: The cell count was 9620.

Question: What about the z-score [2, 14] of the same compound?
Answer: The z-score was -0.349 (inactive).

Question: What about the z-score [2, 15] of the same compound?
Answer: Its z-score is 0.747.

Question: For `CCN1C[C@@]2(COC)C3[C@@H](OC)C4[C@@H]1C3([C@@H]1C[C@@]3(O)[C@H](OC(=O)c5ccccc5)[C@@H]1[C@]4(OC(C)=O)[C@@H](O)[C@@H]3OC)[C@H](OC)C[C@H]2O`, which inhibition [3] is on record?
Answer: The inhibition was -4% (inactive).

Question: And the fluorescence ratio (interference) [4]?
Answer: The fluorescence ratio (interference) was 1 (inactive).

Question: And the fold change ([1]; stronger effect = lower value)?
Answer: The fold change was 1.01 (inactive).

Question: And the fold change [1, 11]?
Answer: The fold change was 1.67.

Question: What about the cell count [1, 12] of the same compound?
Answer: Its cell count is 10600.

Question: What about the cell count [1, 13] of the same compound?
Answer: The cell count was 10500.

Question: And the outcome [5]?
Answer: The outcome was “inactive”.

Question: And the z-score [6]?
Answer: The z-score was 0.075 (inactive).

Question: Which results are given for `CC(=Cc1csc(C)n1)C1CC2O[C@]2(C)CCCC(C)C(O)C(C)C(=O)C(C)(C)C(O)CC(=O)O1` (some centres undefined)?
Answer: fold change [1, 16]: 1.08 (inactive); fold change [1, 11]: 0.662; cell count [1, 12]: 1610; cell count [1, 13]: 1500; z-score [2, 14]: 1.69 (inactive); z-score [2, 15]: -0.237

Question: For `N#CC(OC1OC(COC2OC(CO)C(O)C(O)C2O)C(O)C(O)C1O)c1ccccc1` (centres undefined), which fold change ([1]; stronger effect = lower value) is on record?
Answer: The fold change was 0.82 (inactive).

Question: And the fold change [1, 11]?
Answer: Its fold change is 1.

Question: What about the cell count [1, 12] of the same compound?
Answer: Its cell count is 6790.

Question: What about the cell count [1, 13] of the same compound?
Answer: The cell count was 8280.

Question: And the z-score [2, 14]?
Answer: Its z-score is -0.2 (inactive).

Question: And the z-score [2, 15]?
Answer: Its z-score is -0.452.

Question: Which results are given for `Clc1ccc(C(Cn2ccnc2)OCc2c(Cl)cccc2Cl)c(Cl)c1` (centres undefined)?
Answer: fold change [1, 16]: 0.876 (inactive) and 0.926 (inactive); fold change [1, 11]: 1.06 and 1.05; cell count [1, 12]: 8420 and 7330; cell count [1, 13]: 9620 and 7910; z-score [2, 14]: -0.214 (inactive) and 1.01 (inactive); z-score [2, 15]: -1.26 and 0.334

Question: For `CN1CCN(c2nc3ccccc3nc2Cl)CC1`, which fold change [1, 16] is on record?
Answer: Its fold change is 0.946 (inactive).

Question: And the fold change [1, 11]?
Answer: Its fold change is 0.445.

Question: And the cell count [1, 12]?
Answer: Its cell count is 7800.

Question: And the cell count [1, 13]?
Answer: The cell count was 8250.

Question: And the z-score [2, 14]?
Answer: Its z-score is -0.222 (inactive).

Question: And the z-score [2, 15]?
Answer: Its z-score is -0.11.

Question: With `Cc1c(N)nc(C(CC(N)=O)NCC(N)C(N)=O)nc1C(=O)NC(C(=O)NC(C)C(O)C(C)C(=O)NC(C(=O)NCCc1nc(-c2nc(C(=O)NCCC[S+](C)C)cs2)cs1)C(C)O)C(OC1OC(CO)C(O)C(O)[C@H]1OC1OC(CO)C(O)C(OC(N)=O)C1O)c1cnc[nH]1` (some centres undefined) as the compound, how does the fold change [1, 16] read?
Answer: The fold change was 1.05 (inactive).

Question: What about the fold change [1, 11] of the same compound?
Answer: Its fold change is 0.471.

Question: And the cell count [1, 12]?
Answer: Its cell count is 3100.

Question: What about the cell count [1, 13] of the same compound?
Answer: Its cell count is 2960.

Question: What about the z-score [2, 14] of the same compound?
Answer: Its z-score is -0.352 (inactive).

Question: And the z-score [2, 15]?
Answer: The z-score was -0.104.

Question: Which fold change [1, 16] does the source give for `CCCN1CCO[C@@H]2c3cc(O)ccc3OC[C@@H]21` here?
Answer: The fold change was 0.947 (inactive).

Question: And the fold change [1, 11]?
Answer: The fold change was 0.482.

Question: What about the cell count [1, 12] of the same compound?
Answer: Its cell count is 8140.

Question: What about the cell count [1, 13] of the same compound?
Answer: The cell count was 8590.

Question: And the z-score [2, 14]?
Answer: Its z-score is 0.111 (inactive).

Question: And the z-score [2, 15]?
Answer: The z-score was 0.146.

Question: For `O=c1[nH]c2ccc(Cl)cc2c(NC2CN3CCC2CC3)c1-c1nc2ccccc2[nH]1` (centres undefined), which fold change [1, 16] is on record?
Answer: Its fold change is 0.941 (inactive).

Question: And the fold change [1, 11]?
Answer: The fold change was 1.09.

Question: And the cell count [1, 12]?
Answer: The cell count was 1120.

Question: What about the cell count [1, 13] of the same compound?
Answer: The cell count was 1200.

Question: And the z-score [2, 14]?
Answer: The z-score was 1.28 (inactive).

Question: What about the z-score [2, 15] of the same compound?
Answer: Its z-score is -3.49.

Question: What does the source list for `CC(C)(c1ccccc1)c1ccc(O)cc1`?
Answer: fold change ([1]; stronger effect = lower value): 0.897 (inactive); fold change [1, 11]: 0.637; cell count [1, 12]: 8850; cell count [1, 13]: 9870; z-score [2, 14]: 0.409 (inactive); z-score [2, 15]: -0.32; z-score [6]: 0.62 (inactive)

Question: What does the source list for `CC1=C(C(=O)Nc2ccccc2)SCCO1`?
Answer: fold change ([1]; stronger effect = lower value): 0.865 (inactive); fold change [1, 11]: 0.79; cell count [1, 12]: 8550; cell count [1, 13]: 9880; z-score [2, 14]: 0.971 (inactive); z-score [2, 15]: -0.224; z-score [6]: -0.385 (inactive)

Question: Which fold change ([1]; stronger effect = lower value) does the source give for `Cc1sc2c(c1C)C(c1ccc(Cl)cc1)=NC(CC(=O)OC(C)(C)C)c1nnc(C)n1-2` (centres undefined) here?
Answer: The fold change was 0.954 (inactive).

Question: What about the fold change [1, 11] of the same compound?
Answer: Its fold change is 0.485.

Question: What about the cell count [1, 12] of the same compound?
Answer: Its cell count is 5260.

Question: What about the cell count [1, 13] of the same compound?
Answer: The cell count was 5520.

Question: What about the z-score [2, 14] of the same compound?
Answer: Its z-score is 0.154 (inactive).

Question: What about the z-score [2, 15] of the same compound?
Answer: The z-score was -3.85.

Question: What does the source list for `Oc1ccc(C2(c3ccc(O)cc3)CCCCC2)cc1`?
Answer: fold change ([1]; stronger effect = lower value): 0.911 (inactive); fold change [1, 11]: 0.41; cell count [1, 12]: 7610; cell count [1, 13]: 8350; z-score [2, 14]: -0.617 (inactive); z-score [2, 15]: -0.22; z-score [6]: -1.9 (inactive)

Question: For `CC(Cc1ccccc1)NCCC(c1ccccc1)c1ccccc1` (centres undefined), which survival [7] is on record?
Answer: Its survival is 2.25 (inactive).

Question: What about the parasite load remaining [8] of the same compound?
Answer: The parasite load remaining was 54.7% (inactive).

Question: And the viability [8]?
Answer: Its viability is 77.6%.

Question: And the fold change ([1]; stronger effect = lower value)?
Answer: Its fold change is 1.36 (inactive).

Question: And the fold change [1, 11]?
Answer: Its fold change is 0.226.

Question: And the cell count [1, 12]?
Answer: The cell count was 3500.

Question: What about the cell count [1, 13] of the same compound?
Answer: The cell count was 2580.

Question: And the z-score [2, 14]?
Answer: Its z-score is -0.835 (inactive) and -1.25 (inactive).

Question: What about the z-score [2, 15] of the same compound?
Answer: The z-score was -0.134 and -0.319.

Question: What about the z-score [6] of the same compound?
Answer: Its z-score is -2.66 (inactive).

Question: For `C/C=C/N1CC[C@]23CCCC[C@H]2[C@H]1Cc1ccc(O)cc13`, which parasite load remaining [8] is on record?
Answer: Its parasite load remaining is 46.3% (inactive).

Question: And the viability [8]?
Answer: The viability was 104%.

Question: What about the fold change ([1]; stronger effect = lower value) of the same compound?
Answer: Its fold change is 0.904 (inactive).

Question: And the fold change [1, 11]?
Answer: The fold change was 1.04.

Question: What about the cell count [1, 12] of the same compound?
Answer: The cell count was 9380.

Question: What about the cell count [1, 13] of the same compound?
Answer: The cell count was 10400.

Question: What about the z-score [2, 14] of the same compound?
Answer: The z-score was -1.07 (inactive).

Question: What about the z-score [2, 15] of the same compound?
Answer: The z-score was -0.504.

Question: What about the z-score [6] of the same compound?
Answer: Its z-score is 0.26 (inactive).

Question: With `O=C1C[C@@H]2OCC=C3CN4CC[C@]56c7ccccc7N1[C@H]5[C@H]2[C@H]3C[C@H]46` as the compound, how does the parasite load remaining [8] read?
Answer: The parasite load remaining was 96.5% (inactive).

Question: And the viability [8]?
Answer: Its viability is 226%.

Question: What about the fold change ([1]; stronger effect = lower value) of the same compound?
Answer: Its fold change is 0.929 (inactive).

Question: What about the fold change [1, 11] of the same compound?
Answer: Its fold change is 1.24.

Question: And the cell count [1, 12]?
Answer: The cell count was 10000.

Question: What about the cell count [1, 13] of the same compound?
Answer: The cell count was 10800.

Question: And the z-score [2, 14]?
Answer: The z-score was 0.997 (inactive).

Question: What about the z-score [2, 15] of the same compound?
Answer: The z-score was 0.445.

Question: What about the remaining NAD [9] of the same compound?
Answer: The remaining NAD was 10 nM (inactive).

Question: What about the luciferase signal [10] of the same compound?
Answer: Its luciferase signal is 48 AU (inactive).

Question: What about the z-score [6] of the same compound?
Answer: The z-score was 0.365 (inactive).
